The target in assay [1] is Cellular tumor antigen p53 (Homo sapiens) (UniProt P04637). Description: Primary qHTS for small molecule compounds that upregulate eGFP-tagged delta133p53alpha (in N-terminal) cells. (AID 2060322).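 Further: series mostly up to about 56 µM; 0% = DMSO vehicle and 100% = reference activator; nearly all actives have a fitted effect of over 75% in size.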 As to conditions: NCI-H358 eGFP-delta133p53alpha fluorescence, 24 h; activation: hits give high values. In outline: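 NCI-H358 cells pre-induced 24 h with 10 ng/ml doxycycline to express N-terminal eGFP-delta133p53alpha, then dosed 24 h at 37C without doxycycline; fixed, Hoechst-stained, GFP intensity by laser scanning cytometry, normalized to DMSO (0%) and 57.5 uM 5-azacytidine (100%).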

Assay [2] has the same target. Description: Primary qHTS for small molecule compounds that upregulate eGFP-tagged delta133p53alpha (in C-terminal) cells. (AID 2060324).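 Further: 0% = DMSO wells and 100% = 57.5 µM 5-azacytidine.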 In outline: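 C-terminal eGFP-tagged delta133p53alpha NCI-H358 line; dox-induced (100 ng/ml, 24 h) then plated without dox; compounds pinned in titration, 24 h 37 °C/5% CO2; PFA fix, Hoechst nuclei; GFP by LSC.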
Background: Quantitative high-throughput screening tests each substance at several concentrations.

Assay [3] deals with Aldehyde dehydrogenase, mitochondrial (Homo sapiens) (UniProt P05091). In words: qHTS for Inhibitors of the Aldehyde Dehydrogenase Family (ALDH2) Validation screens (AID 2061302; active means well fitted inhibition curve with a large enough effect; title and protocol of this record describe different tests;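 further: plate controls were DMSO vehicle for no effect and maximal DPI positive control response for full effect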).
The target in assay [4] is Retinaldehyde dehydrogenase 3 (Homo sapiens) (UniProt P47895). In words: qHTS for Inhibitors of the Aldehyde Dehydrogenase Family (ALDH1A3) Validation screen (AID 2061312). Further: on the % scale 0 is the no-effect control and ±100 the full control effect; nearly all actives have a fitted effect of over 45% in size.
A short description of assay [5]: BET inhibitor-based combinations targeting novel dependencies in MECOM-rearranged (r) AML: SET-2 cell line (AID 2202231). Further: nearly all actives have a fitted effect of over 35% in size. Further: potency means the concentration at half of the fitted maximal effect.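 On viability: plate controls were DMSO treated cells for no effect and wells without cells for full effect.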 The following applies: SET-2 AML cells viability, CellTiter-Glo luminescence, 48 h; viability: hits give low values, concentration not given here. In outline:
(§1)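 Cells were plated at 500 per well and exposed to an 11-point dose series of each drug for 48 hr. Viability was measured by CellTiter-Glo luminescence, normalized to DMSO and empty-well controls, and summarized as AUC and per-cell-line Z-AUC.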

Assay [6] is described as follows: BET inhibitor-based combinations targeting novel dependencies in MECOM-rearranged (r) AML: OCI-AML3 cell line (AID 2202232). Further: nearly all actives have a fitted effect of over 35% in size. Further: potency means the concentration at half of the fitted maximal effect. The following applies: Potency: OCI-AML3 viability. In a few lines: as §1
Assay [7] in a line: BET inhibitor-based combinations targeting novel dependencies in MECOM-rearranged (r) AML: MV-4-11 cell line (AID 2202233). Further: nearly all actives have a fitted effect of over 45% in size. Further: potency means the concentration at half of the fitted maximal effect. In outline:
(§2)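 Activity is given as area under the curve and as Z-AUC, mean-centred within each cell line. It comes from 11-point dose curves normalized to DMSO and empty wells. CellTiter-Glo luminescence was read after 48 hr drug exposure of 500 cells/well.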

Assay [8] is described as follows: BET inhibitor-based combinations targeting novel dependencies in MECOM-rearranged (r) AML: HNT-34 cell line (AID 2202234). Further: nearly all actives have a fitted effect of over 35% in size. Further: potency means the concentration at half of the fitted maximal effect. In a few lines:
as §2

The nature of assay [9]: BET inhibitor-based combinations targeting novel dependencies in MECOM-rearranged (r) AML: UCSD-AML1 cell line (AID 2202235).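 Further: series mostly up to about 46 µM; plate controls were DMSO vehicle wells for no effect and blank wells for full effect; nearly all actives have a fitted effect of over 40% in size.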 In outline: as §2
Assay [10] can be described thus: BET inhibitor-based combinations targeting novel dependencies in MECOM-rearranged (r) AML: AML-191 cell line (AID 2202236;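 further: plate controls were vehicle wells for no effect and wells without cells for full effect; nearly all actives have a fitted effect of over 35% in size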). In outline: as §1
Assay [11] can be described thus: BET inhibitor-based combinations targeting novel dependencies in MECOM-rearranged (r) AML: AML-194 cell line (AID 2202237; further: nearly all actives have a fitted effect of over 40% in size; further: potency means the concentration at half of the fitted maximal effect). In a few lines:
as §1

Where “and” joins values, the source holds several entries; their conditions need not be identical. Equal values may be shown once. Records with an inconclusive call do not appear. Values without a mark were called inactive. Calls of active or inactive are those of the source. Unless noted, the call rests on the fitted dose curve; in most records, active means well fitted curve in the direction sought with a large enough effect; inconclusive means small, poorly fitted or top-dose-only effect, or another doubt; inactive means no such curve, though single readings can be large; an effect the other way counts as inactive or inconclusive.

For orientation: viability means a read-out of living cells in per cent, often relative to untreated cells.

Cellular tumor antigen p53 (Homo sapiens), sequence (P04637 whole entry, looked up): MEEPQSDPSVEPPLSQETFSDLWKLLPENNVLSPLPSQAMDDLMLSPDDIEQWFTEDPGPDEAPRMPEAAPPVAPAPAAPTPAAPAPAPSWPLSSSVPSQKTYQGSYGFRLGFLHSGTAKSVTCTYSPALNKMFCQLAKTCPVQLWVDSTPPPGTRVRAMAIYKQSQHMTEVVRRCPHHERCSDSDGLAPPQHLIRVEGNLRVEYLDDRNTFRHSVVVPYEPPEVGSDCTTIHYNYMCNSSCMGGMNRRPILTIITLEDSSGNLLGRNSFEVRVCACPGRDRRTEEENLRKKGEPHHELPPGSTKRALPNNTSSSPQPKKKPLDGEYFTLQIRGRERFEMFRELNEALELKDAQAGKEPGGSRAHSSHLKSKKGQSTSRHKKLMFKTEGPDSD

`CCCN(CCC)C(=O)C(CCC(=O)O)NC(=O)c1ccccc1` (configuration not stated): in [1], the activation was -4.18% and 0.787%. Moreover, the Potency entry in [2], in [3], in [4], in assay [6], in [7] and in assay [8] was “inactive” in each case. The Potency entry in [9], in assay [10] and in assay [11] was “inactive” in each case. In addition, in [5], the viability is 109%.

In the case of `COc1cc(SC)ccc1C(=O)N1CCC(Cc2ccccc2)CC1`, the activation in [1] was 14.6%. Moreover, the Potency entry in assay [2], in assay [3], in assay [4], in assay [6], in assay [9] and in assay [10] was “inactive” in each case. Moreover, in assay [11], the Potency entry is “inactive”. Further, the viability in [5] was 97%. In addition, the Potency in assay [7] was 20.9 µM (active).

Regarding `Cc1cnc(C(=O)NCCc2ccc(S(=O)(=O)NC(=O)NC3CCCCC3)cc2)cn1`, in assay [1], the activation is -31.3% and -14.1% and 0.362%. Besides, the Potency result in [2], in assay [3], in assay [4], in assay [6], in assay [7] and in assay [8] was “inactive” throughout. Besides, the Potency result in assay [10] is “inactive”. The viability in assay [5] is 105%.

As for `CN(C)C(=O)C(CCN1CCC(O)(c2ccc(Cl)cc2)CC1)(c1ccccc1)c1ccccc1`, the activation in assay [1] was 62.2% and -46.1%. The Potency result in assay [2], in assay [3] and in assay [4] was “inactive” throughout. In addition, the figures for the Potency in assay [5], in assay [7] and in assay [8] were 14.8 µM (active), 20.9 µM (active) and 20.9 µM (active), respectively.

Take `O=c1c(O)c(-c2ccc(O)cc2O)oc2cc(O)cc(O)c12`: the activation in [1] was 15.3% and -27.9%. Further, the Potency result in assay [2], in [3], in assay [4], in assay [6], in assay [7] and in assay [8] was “inactive” each time. Further, the Potency entry in assay [10] and in assay [11] was “inactive” in each case. Moreover, in assay [5], the viability is 122%.

Consider `CC12CC3CC(C)(C1)CC(N)(C3)C2`, for which the activation in [1] was -20.9% and 13.4% and -0.343%. Further, the Potency result in assay [2], in assay [3], in assay [4], in assay [6], in assay [7] and in assay [8] was “inactive” throughout. In addition, the Potency result in assay [9], in assay [10] and in [11] was “inactive” throughout. Besides, the viability in assay [5] is 110%.

As to `CC[C@H](C)C(=O)O[C@H]1CCC=C2C=C[C@H](C)[C@H](CC[C@@H]3C[C@@H](O)CC(=O)O3)[C@H]21`, the activation in assay [1] is -12.3%. In addition, the Potency entry in assay [2], in assay [3] and in [4] was “inactive” each time. Also, the Potency in assay [6] was 11.8 µM (active).

On to `NC12CC3CC(CC(C3)C1)C2`, for which the activation in assay [1] is 1.69% and 3.9%. Further, the Potency entry in assay [2], in assay [3], in assay [4], in assay [7], in [8] and in [9] was “inactive” throughout. Besides, the Potency entry in assay [10] and in assay [11] was “inactive” each time. Also, the viability in assay [5] was 106%.

On to `NCCCCNCCCN`, for which the activation in assay [1] is -3.21% and -16.4%. Besides, the Potency entry in assay [2], in assay [3] and in assay [4] was “inactive” in each case. Besides, the Potency was 18.6 µM (active) in [5], 10.5 µM (active) in assay [7] and 23.5 µM (active) in [8].

Turning to `CC(=O)Oc1ccccc1C(=O)O`, in assay [1], the activation was 23.2% and 81.8% and -5.87%. Besides, the Potency result in assay [2], in assay [3], in [4], in assay [7], in assay [8] and in assay [9] was “inactive” throughout. The Potency result in assay [10] and in [11] was “inactive” in each case.

As to `CN(C)CCC=C1c2ccccc2C=Cc2ccccc21`, in [1], the activation was 5.02% and 17.3%. The Potency result in [2], in assay [3], in assay [4] and in [9] was “inactive” in each case. Further, the Potency in assay [6] was 16.6 µM (active); in [7], 20.9 µM (active); in assay [8], 16.6 µM (active).

As for `NCCc1ccc(O)c(O)c1`, the activation in [1] was -4.36% and 11.8%. Moreover, the Potency entry in assay [2], in assay [3], in assay [4], in assay [9], in [10] and in assay [11] was “inactive” throughout. Moreover, in assay [5], the viability was 112%. Also, the Potency in assay [7] was 18.6 µM (active).

Regarding `Cn1cnc([N+](=O)[O-])c1Sc1ncnc2nc[nH]c12`, the activation in assay [1] was -10%. Moreover, the Potency result in assay [2], in assay [3], in assay [4] and in assay [9] was “inactive” in each case. Further, the Potency is 1.66 µM (active) in assay [5] and 0.468 µM (active) in [11].

Take `CN1CCC(=C2c3ccccc3C=Cc3ccccc32)CC1`: the activation in assay [1] is -15.3% and 19.5% and -34.1%. The Potency entry in assay [2], in assay [3], in assay [4], in assay [9] and in assay [11] was “inactive” in each case. For the same compound, in [5], the Potency was 13.2 µM (active).

Regarding `CC(C)Cc1ccc(C(C)C(=O)O)cc1` (configuration not stated), in assay [1], the activation is 17.5% and 9.01%. In addition, the Potency entry in assay [2], in assay [3], in assay [4], in assay [7], in assay [8] and in assay [9] was “inactive” in each case. For the same compound, the Potency entry in assay [10] and in [11] was “inactive” each time. The viability in assay [5] was 111%.

Consider `CC/C(=C(\c1ccccc1)c1ccc(OCCN(C)C)cc1)c1ccccc1`, for which the activation in assay [1] was -17.6% and -12.3% and -27%. For the same compound, the Potency entry in assay [2], in assay [3] and in assay [4] was “inactive” each time. In addition, the Potency in assay [5] was 12.1 µM (active); in assay [7] it was 15.2 µM (active); in [8], 15.2 µM (active).

For `CN[C@H](CC(C)C)C(=O)N[C@H]1C(=O)N[C@@H](CC(N)=O)C(=O)N[C@H]2C(=O)N[C@H]3C(=O)N[C@H](C(=O)N[C@H](C(=O)O)c4cc(O)cc(O)c4-c4cc3ccc4O)[C@H](O)c3ccc(c(Cl)c3)Oc3cc2cc(c3O[C@@H]2O[C@H](CO)[C@@H](O)[C@H](O)[C@H]2O[C@H]2C[C@](C)(N)[C@H](O)[C@H](C)O2)Oc2ccc(cc2Cl)[C@H]1O`, the activation in [1] was -2.02%. Besides, the Potency result in [2], in [3], in assay [4], in assay [7], in assay [8] and in assay [9] was “inactive” throughout. Also, the Potency entry in assay [10] and in [11] was “inactive” in each case. Further, in assay [5], the viability is 117%.

The values are drawn from PubChem BioAssay (NCATS).
